Data from PubChem BioAssay (NCI).
About 79,000 compounds went through this panel and 15% of them were active in at least one assay; those are over-represented in the sample as a whole. Cut-off read from the data, not from the text of the source: active = growth inhibition above about 70%; inactive = the rest. *1 amine or outer side, *2 acyl side, *3 side chain or, on linkers, in order; H or OH if unused. Where a SMILES comes first, the peptide text is derived from it. Bridges are numbered along the chain shown (N, C = ends). [ ]: non-standard residue; d: D form. The star is where a group is joined. ξ: configuration not given here. Fmoc = O=C(OCC1c2ccccc2-c2ccccc21)*; X9 = O=C(C(CCCCNO[*:3])N[*:1])[*:2]; ξW = NC(Cc1c[nH]c2ccccc12)C(=O)O; ξP = O=C(O)C1CCCN1

Assays:
[1] = NCI Yeast Anticancer Drug Screen. Data for the rad50 strain (AID 155);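 note: 0% = growth of vehicle-only cultures of the same strain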; details: S. cerevisiae rad50 strain growth inhibition; at 50.0 µM; active compounds read high
Method in brief: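 A DNA repair-deficient yeast mutant serves as the test organism; compound-induced growth inhibition is calculated against vehicle-treated cells.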

[2] = NCI Yeast Anticancer Drug Screen. Data for the mec2-1 strain (AID 157); details: S. cerevisiae mec2-1 strain, at 50.0 µM, active compounds read high
Method in brief: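 Growth inhibition is read against vehicle-treated controls after compound exposure of the mec2-1 yeast strain, which is defective in DNA damage repair or cell cycle control.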

[3] = NCI Yeast Anticancer Drug Screen. Data for the sgs1 mgt1 strain (AID 161);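 note: 0% = growth of cultures given vehicle only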; details: S. cerevisiae sgs1 mgt1 strain, at 50.0 µM, active compounds read high
Method in brief: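 This yeast growth screen uses a strain with defined DNA-repair lesions; compound-treated growth is compared with vehicle-treated growth.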

[4] = NCI Yeast Anticancer Drug Screen. Data for the cln2 rad14 strain (AID 165);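 note: 0% = growth equal to vehicle treated cultures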; details: S. cerevisiae cln2 rad14 strain, at 50.0 µM, active compounds read high
Method in brief: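 Growth inhibition, relative to vehicle-treated controls, is the read-out. The test organism is a yeast strain with defined genetic alterations, cln2 rad14.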

[5] = NCI Yeast Anticancer Drug Screen. Data for the bub3 strain (AID 167); details: S. cerevisiae bub3 mutant strain, at 50.0 µM, active compounds read high
Method in brief: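 Inhibition values come from growth of compound-treated mutant yeast normalised to vehicle-treated controls.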

[6] = NCI Yeast Anticancer Drug Screen. Data for the mlh1 rad18 strain (AID 175); details: S. cerevisiae mlh1 rad18 strain growth inhibition; at 50.0 µM; active compounds read high
Method in brief: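 Cells of a genetically altered yeast strain, deficient in DNA damage repair, were treated with compound. Their growth was then compared with that of vehicle-treated cultures to give inhibition.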

Measured: growth inhibition

Cc1ccc(NC(=O)Oc2ccc3ccccc3c2)cc1NC(=O)Oc1ccc2ccccc2c1
inactive: [1] 1.35% | [2] -19.4% | [3] -4.45% | [4] -86.5% | [5] 4.9% | [6] -1.85%

Cc1nc2ccccc2c(=O)n1-c1ccc(-c2nnc(Sc3nnc(-c4ccc(-n5c(C)nc6ccccc6c5=O)cc4)n3-c3ccccc3)n2-c2ccccc2)cc1
inactive: [1] 16.6% | [2] -3.35% | [3] 8.2% | [4] -17.6% | [5] 11.3% | [6] 30.1%

C=CCC1(/C(=C\CC)CCC)C(=O)NC(=O)N=C1N (stereo not drawn)
inactive: [1] 8.45% | [2] -0.3% | [3] 10% | [4] -36.8% | [5] -11.2% | [6] 8.3%

CCCCCCCCCc1ccc(COCC)cc1
inactive: [1] -9.55% | [2] 11.9% | [3] 7.05% | [4] -16% | [5] 22.1% | [6] 9.55%

O=[N+]([O-])c1ccc(/C=C/c2ccc([N+](=O)[O-])cc2S(=O)(=O)O)c(S(=O)(=O)O)c1
inactive: [1] 25.8% | [2] -9.6% | [3] 30.8% | [4] 5.45% | [5] 32.9% | [6] 32%

CC1(C)C(c2ccccc2)=NN(O)c2ccccc21
inactive: [1] -22.3% | [2] -15.8% | [3] 0.25% | [4] 15.4% | [5] -4.5% | [6] -9.4%

CCN(CC)CCCC#CCN1CCOCC1
inactive: [1] -39.5% | [2] -48.5% | [3] -21.4% | [4] -16.9% | [5] -44.7% | [6] -20.1%

CC(CCc1nc2ccccc2[nH]1)c1nc2ccccc2[nH]1 (stereo not drawn)
inactive: [1] -18.6% | [2] 2.05% | [3] -0.8% | [4] 18.1% | [5] 14.8% | [6] 17.4%

O=C(c1ccc(Br)cc1)C(C(c1ccccc1)N1CCOCC1)N1CCOCC1 (stereo not drawn)
inactive: [1] 3.1% | [2] -1.1% | [3] -9.6% | [4] -19.5% | [5] -20.6% | [6] 31.9%

O=C(O)CCC(=O)Oc1ccccc1
inactive: [1] -17.6% | [2] 11.2% | [3] 13.2% | [4] 31.6% | [5] 9.6% | [6] 44.5%

C=CC(C)C(C)C (stereo not drawn)
inactive: [1] 3.15% | [2] 0.4% | [3] -7.55% | [4] 4.3% | [5] 8.65% | [6] -4.8%

Nc1c(N=Nc2ccc(S(=O)(=O)O)cc2)cc2c3c(cccc13)CC2
inactive: [1] 11.3% | [2] 2.35% | [3] 20.6% | [4] 8.65% | [5] -39.5% | [6] 2.4%

CC(=O)C(C)O (stereo not drawn)
inactive: [1] -27.8% | [2] -18.8% | [3] -15.2% | [4] -0.95% | [5] -21.4% | [6] -21.1%

O=[N+]([O-])c1cc(F)cc(I)c1
inactive: [1] -3.15% | [2] -38.6% | [3] 2.15% | [4] 15.8% | [5] 4.25% | [6] -5%

CSc1c(C#N)c(N)nc2c(N=Nc3ccc(Cl)cc3)c(N)nn12
inactive: [1] 8.75% | [2] 3.65% | [3] -9.1% | [4] -4.65% | [5] -6.5% | [6] -58%

CN(C)c1ccc(/C=N/NC=O)c(Cl)c1
inactive: [1] 0.15% | [2] 8.25% | [3] -0.6% | [4] 11.3% | [5] -0.65% | [6] -15.3%

CCOC(=O)/N=c1/nc2ccn(C)c2c(NC(=O)OCC)s1
inactive: [1] 15.1% | [2] -3.5% | [3] -5% | [4] 11% | [5] 7.9% | [6] -15.8%

CNC(=O)Nc1[nH]c(=O)ncc1Cl
inactive: [1] 6.45% | [2] -0.35% | [3] 8.95% | [4] -5.1% | [5] 16.2% | [6] 5.2%

COc1ccc(NC(=O)CC(=O)N2N=C(N(c3ccccc3)c3ccccc3)CC2c2ccccc2)cc1 (stereo not drawn)
inactive: [1] 4.75% | [2] 2.05% | [3] 12.2% | [4] 26.3% | [5] 17.6% | [6] -29.8%

c1nnc2c3c4c(sc3ncn12)CCCC4
inactive: [1] 0.4% | [2] -5.05% | [3] 2.4% | [4] -24.7% | [5] -0.1% | [6] 4.55%

CCOC(=O)NCC(Cl)(Cl)Cl
inactive: [1] -4.6% | [2] 0.25% | [3] -11.1% | [4] -51.4% | [5] 6.6% | [6] -6.7%

COc1ccc(/C=C/Cc2cc3c(cc2OC(C)=O)OCO3)cc1
inactive: [1] 11.8% | [2] 0.4% | [3] 26.1% | [4] -8.4% | [5] 33% | [6] 12.4%

O=C(Nc1c(Cl)cccc1Cl)Oc1cccnc1
inactive: [1] 0% | [2] -19.8% | [3] -9.1% | [4] 2.55% | [5] -23.1% | [6] -1.05%

NCCO
inactive: [1] -1% | [2] 1.15% | [3] -11.8% | [4] -3.6% | [5] 13.2% | [6] -18.9%

CC(O[Si](C)(C)C(C)(C)C)[C@H](NC(=O)OCC(Cl)(Cl)Cl)C(=O)O (stereo partly drawn)
inactive: [1] -9.6% | [2] -27.8% | [3] -17.1% | [4] 26.1% | [5] -45% | [6] -14.8%

Cc1cc2nc(-c3ccccc3O)[nH]c2cc1C
inactive: [1] -14.2% | [2] -29.9% | [3] -5.25% | [4] 2.1% | [5] -29.6% | [6] 9.35%

O=C(/C=C/c1ccc(F)c(F)c1)OCCc1ccccc1
inactive: [1] 28.1% | [2] 29% | [3] 32.7% | [4] 28.9% | [5] 40.9% | [6] 27.2%

Clc1ccccc1C(N1CCCCC1)C(Cl)(Cl)Cl (stereo not drawn)
inactive: [1] 26.6% | [2] 14.6% | [3] 12.8% | [4] 18% | [5] 3.85% | [6] 21.3%

Nc1ccc(S(=O)(=O)N(CCO)CCO)cc1
inactive: [1] -2.65% | [2] -28.2% | [3] -20.9% | [4] -6.95% | [5] -18.8% | [6] -12.3%

O=C1CCc2cc3c(cc21)OCO3
inactive: [1] 4.8% | [2] -33.8% | [3] -3.95% | [4] -9.35% | [5] 6.7% | [6] -6.15%

O=[N+]([O-])c1cc2c3c(cccc3c1O)CC2
inactive: [1] -18.1% | [2] -8.9% | [3] -4% | [4] -9.85% | [5] 4.45% | [6] 24%

O=C(c1ccncc1)C(C(c1ccccc1)N1CCOCC1)N1CCOCC1 (stereo not drawn)
inactive: [1] 25.8% | [2] 8.25% | [3] 34% | [4] 39.5% | [5] 13.6% | [6] 4.4%

O=C1O[C@@H]2C3COC(O)[C@](O)(O3)[C@@H]2/C1=C\c1ccc(O)cc1 (stereo partly drawn)
inactive: [1] 20.1% | [2] 10.4% | [3] 8.4% | [4] 5.25% | [5] 8.45% | [6] 9.4%

NC(=O)CNC(=O)C1CCCN1C(=O)C1CCCCNOC(=O)CC[C@@H](NC(=O)OCC2c3ccccc3-c3ccccc32)C(=O)NC(Cc2c[nH]c3ccccc23)C(=O)N1 (stereo partly drawn) (Fmoc-[dE][ξW][X9][ξP]G-NH2; ester 1-3)
inactive: [1] -10.2% | [2] -15.8% | [3] -6.55% | [4] 24.1% | [5] -16.2% | [6] -19.6%

CCCCC(O)(CCC)CCCC
inactive: [1] -8.75% | [2] -6.95% | [3] 3.75% | [4] -36.9% | [5] -1.25% | [6] 2.55%

O=C(CN1CCCc2ccccc21)c1ccc(Cl)cc1
inactive: [1] -13.2% | [2] -2.05% | [3] 2.55% | [4] 9.2% | [5] 14.1% | [6] 4.35%

CSCCC(C(=O)O)N(CC1(O)OCC(O)C(O)C1O)N=O (stereo not drawn)
inactive: [1] -18.4% | [2] -24.6% | [3] -17.6% | [4] -9.15% | [5] -11.4% | [6] -11.2%

ClCC[n+]1ccc2ccccc2c1
inactive: [1] 3.95% | [2] 11.6% | [3] -13.4% | [4] -13.8% | [5] -9.05% | [6] -10.7%
